The list is not random: actives were taken first. Their share in the collection is about 5.6%.
PKM2 activator = qHTS Assay for Activators of Human Muscle isoform 2 Pyruvate Kinase; purified PKM2, Kinase-Glo ATP luminescence, activation; response scale: 0% is enzyme alone, no compound; Potency, µM (top dose mostly 57.5 µM), inactives show at the top dose activation, hits mostly activators; 0.34% of 260,000 active; note: potency is the fitted concentration of half-maximal effect; nearly all actives have a fitted effect of over 55% in size
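Purified hPK-M2 (>95%) run at intermediate activity with 0.1 mM ADP and 0.5 mM PEP in 50 mM imidazole pH 7.2, KCl, MgCl2; 1 h room temperature. ATP formed read by Kinase-Glo luminescence; normalized to uninhibited and no-enzyme controls.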
Six1-Eya2 blk = qHTS Assay for Inhibitors of the Six1/Eya2 Interaction; Homeobox protein SIX1 (Homo sapiens) + Protein phosphatase EYA2 (Homo sapiens), …; AlphaScreen GST-Six1/His-Eya2 binding, biochemical; hits give low values; activity change, % (concentration not given with the values); 0.56% of 360,000 active; AID 651725, 2012; in the data active = activity change below about -65%; inconclusive = mostly about -30% to -63%
Target sequence (O00167 whole entry, looked up): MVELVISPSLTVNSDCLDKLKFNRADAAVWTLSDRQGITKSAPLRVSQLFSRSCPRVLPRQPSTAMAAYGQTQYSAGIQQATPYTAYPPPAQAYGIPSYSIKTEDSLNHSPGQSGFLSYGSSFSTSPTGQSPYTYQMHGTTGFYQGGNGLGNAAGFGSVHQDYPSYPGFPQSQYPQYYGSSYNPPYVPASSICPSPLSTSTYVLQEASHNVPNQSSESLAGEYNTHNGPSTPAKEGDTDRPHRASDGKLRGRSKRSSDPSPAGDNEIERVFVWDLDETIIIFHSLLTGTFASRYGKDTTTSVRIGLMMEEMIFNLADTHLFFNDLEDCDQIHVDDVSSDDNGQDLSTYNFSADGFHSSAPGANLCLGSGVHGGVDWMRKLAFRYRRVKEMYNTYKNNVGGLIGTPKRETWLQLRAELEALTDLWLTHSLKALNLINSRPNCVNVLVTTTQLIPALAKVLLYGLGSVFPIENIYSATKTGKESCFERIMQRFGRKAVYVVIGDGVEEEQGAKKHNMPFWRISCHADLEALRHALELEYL
Target sequence (Q15475 whole entry, looked up): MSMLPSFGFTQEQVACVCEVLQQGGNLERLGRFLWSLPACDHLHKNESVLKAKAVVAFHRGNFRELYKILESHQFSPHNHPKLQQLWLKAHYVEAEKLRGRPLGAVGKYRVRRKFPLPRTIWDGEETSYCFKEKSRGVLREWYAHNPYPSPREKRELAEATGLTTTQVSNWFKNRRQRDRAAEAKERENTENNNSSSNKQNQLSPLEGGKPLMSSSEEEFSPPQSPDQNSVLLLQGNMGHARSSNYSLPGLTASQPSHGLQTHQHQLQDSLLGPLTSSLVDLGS
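Homogeneous AlphaScreen proximity assay pairing GST-Six1 with His-tagged Eya2 (added as 5X mix: 250 nM and 500 nM) in 50 mM Tris pH 8.0, 300 mM NaCl, 1 mM TCEP. Glutathione donor and nickel acceptor beads; 1 h, 37 °C, dark.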
Gal4-VP16 FLuc = VP16 counterscreen qHTS for inhibitors of ROR gamma transcriptional activity; Potency, µM (top dose mostly 53.6 µM), for the others: at the highest dose activity, negative = inhibition, usual class: inhibitors; AID 2546, 2010; 3.5% of 310,000 active; Drosophila S2 Gal4-VP16 UAS-luciferase, luminescence, 20 h;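 note: Gal4-VP16 expression switched on by copper sulfate through the metallothionein promoter; potency is the fitted concentration of half-maximal effect; nearly all actives have a fitted effect of over 50% in size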
RORgamma inh = qHTS for inhibitors of ROR gamma transcriptional activity; Potency, µM (top dose mostly 53.6 µM), inactives show at the highest dose activity change, negative = inhibition, most hits filed as inhibitors; Drosophila S2 Gal4-RORgamma UAS-luciferase reporter, 20 h; 5.4% of 310,000 active; Nuclear receptor ROR-gamma (Mus musculus), P51450; note: potency is the fitted concentration of half-maximal effect; nearly all actives have a fitted effect of over 60% in size
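Luciferase reporter read in Schneider cells carrying Gal4-RORγ (mouse) and UAS-Photinus luciferase; cells given compound 1 h before 700 uM copper sulfate induction, then incubated 20 h at ambient temperature.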
CtBP-E1A inh = qHTS Assay for Inhibitors of the CtBP/E1A Interaction; AID 651724, 2012; CtBP / adenovirus E1A interaction (AlphaScreen); 0.49% of 340,000 active; AlphaScreen GST-E1A/His-CtBP binding, 1536-well; hits give low values; activity change, % (test concentration not listed); in the data active = activity change below about -65%; inconclusive = mostly about -30% to -63%
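GST-E1A and His-tagged CtBP (125 nM each as 5X stock) were preincubated with pin-transferred compound for 2 h at 37 °C in the dark, then glutathione donor and nickel acceptor beads were added for 1 h before AlphaScreen reading.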
* hit, by the source's call; ? = inconclusive; nt = not tested or not shown; [ ] = another dose, or the depositor's remark. Unless noted, calls come from the whole dose curve; as a rule, active = well fitted curve in the direction sought with a large enough effect; inconclusive = small, poorly fitted or top-dose-only effect, or another doubt; inactive = no such curve, though single readings can be large; an effect the other way counts as inactive or inconclusive. % is set by controls: 0 for no effect and ±100 for the full control effect.

SMILES | PKM2 activator | Six1-Eya2 blk | Gal4-VP16 FLuc | RORgamma inh | CtBP-E1A inh
Cc1ccccc1NC(=S)N(Cc1ccccn1)Cc1ccccc1Cl | 9% | -8 | ? | 6.3µM* | -3
C=C1c2ccccc2NC(=S)N1Cc1ccc2c(c1)OCO2 | 9% | -1 | ? | 3.2µM* | nt
COCCN(C(=S)Nc1ccccc1C)C(C)c1cccs1 (stereo not drawn) | 7% | 2 | ? | ? | -6
Cc1ccc(NC(=O)Cc2ccccc2F)cc1S(=O)(=O)N1CCCCCC1 | nt | -2 | nt | nt | 10
COCCn1c(-c2ccc(OC)cc2)cnc1SCC(=O)Nc1cccc2ccccc12 | 3% | ? | 21% | 5µM* | ?
CCC(Oc1ccc(Br)cc1Cl)C(=O)Nc1nnc(C2CC2)s1 (stereo not drawn) | 0% | 0 | ? | 13µM* | -3
Cn1cccc1C(=O)N1CCC[C@@]2(CCN(C(c3ccccc3)c3ccccc3)C2)C1 | nt | nt | 1% | -20% | nt
C/C(=N\NC(=O)c1ccccc1O)c1ccc(NC(=O)c2ccccc2)cc1 | nt | -2 | ? | ? | -1
O=C(Nc1nc(-c2cccs2)c(-c2ccccc2)s1)c1ccco1 | 1% | 0 | 7.9µM* | ? | -3
CCC(=O)c1ccc(OCc2ccc(C(=O)c3ccccc3)cc2)cc1 | -1% | 35 | 7.1µM* | ? | 36
CN(Cc1ccccc1)Cc1nc2scc(-c3ccccc3)c2c(=O)[nH]1 | -2% | -6 | ? | 3.2µM* | 2
Cc1cc(C)c(Cn2c3ccccc3c3cnn(CC(=O)NCc4ccccn4)c(=O)c32)c(C)c1 | nt | 16 | -10% | 3% | -3
O=C(N/N=C/C=C/c1ccccc1)c1ccncc1 | -5% | -11 | 7.1µM* | 2.8µM* | -12
COc1ccc(NC(=O)CSc2n[nH]c(C(C)C)n2)c([N+](=O)[O-])c1 | 20% | 9 | -21% | 40% | -12
OCCCn1c(-c2ccccc2)n[nH]c1=S | -3% | 7 | -9% | -45% | 6
O=C(N/N=C/c1ccc([N+](=O)[O-])o1)c1ccc2c(c1)OCO2 | 4% | -7 | 10µM* | 4.5µM* | -15
CCCc1nc2ccccc2c(=O)n1/N=C/c1c(C)[nH]n(-c2ccc(C)cc2)c1=O | -29% | -1 | ? | 13µM* | ?
O=S(c1ccc2ccccc2c1)c1cnns1 (stereo not drawn) | -5% | 18 | ? | 11µM* | 23
CCC(C)n1c(/C=C/c2ccccc2)nc2ccccc21 (stereo not drawn) | 8% | 35 | 13µM* | 10µM* | 38
COc1ccc(C(=O)/C=C/c2ccc(N(C)C)cc2)c(OC)c1 | -1% | 21 | -6% | -1% | -2
COc1ccc(-n2c(C)cc(C(=O)CN3C(=O)c4ccccc4C3=O)c2C)cc1 | 7% | 6 | -11% | ? | 6
Cc1ccc(C)c(NC(=S)NCc2cccs2)c1 | 3% | 16 | 11µM* | 4µM* | 7
CNC(=S)Nc1ccc([N+](=O)[O-])c(C)c1 | 1% | 8 | ? | 10µM* | 3
CCCC/C=C/[C@H](C)[C@@](C)(COC(=O)c1ccc(Br)cc1)Cc1ccccc1 | nt | nt | 4% | 36% | nt
O=C(Nc1nnc(C2CC2)o1)c1ccc(S(=O)(=O)N2CCCCC2)cc1 | 1% | -18 | 0.56µM* | 0.89µM* | -17
SMILES | PKM2 activator | Six1-Eya2 blk | Gal4-VP16 FLuc | RORgamma inh | CtBP-E1A inh
Cc1ccc(NC2Sc3ccccc3NC2=O)cc1Cl (stereo not drawn) | 2% | -3 | ? | -43% | nt
COCCCNC(=S)N1CCN(C(=O)c2ccco2)CC1 | -5% | 1 | 8% | 1% | 7
Cc1cc(/C=c2\sc3nc4ccccc4n3c2=O)c(C)n1-c1ccc(C(=O)O)cc1 | -2% | -1 | 8% | 3% | -21
COc1ccc(Nc2nc(N)nc(CN3CCOCC3)n2)cc1 | -3% | -4 | -3% | 25% | -2
O=C(NC(=S)Nc1ccccc1C(=O)O)c1cncc(Br)c1 | 1% | 2 | 0% | -2%[1.91 µM] | 4
C/C(=N\NC(=O)CCc1ccccc1)c1ccc(Br)cc1 | nt | 5 | -4% | 21% | 5
O=C(NC(=S)N(CCO)Cc1ccccc1)c1ccc(F)cc1Cl | nt | 4 | 2.8µM* | 0.56µM* | 6
O=C(c1ccc2c(=O)n(Cc3ccc(Cl)cc3)c(=S)[nH]c2c1)N1CCCC1 | nt | 3 | ? | 5µM* | -8
S=C(NCc1cccs1)Nc1cccc(Cl)c1Cl | -3% | 6 | 8.9µM* | 10µM* | -11
O=C(Nc1ccc(Oc2c(F)c(F)c(F)c(F)c2F)cc1)OC1CCN2Cc3ccccc3N=C12 (stereo not drawn) | -4% | 17 | ? | 0.71µM* | 0
Cn1c(CCc2nc3ccccc3[nH]2)nnc1SCC#N | 7% | 4 | ? | 14µM* | -11
CC(/C=C/c1ccccc1)=N\NC(=O)c1ccncc1 | -4% | -1 | 11µM* | 7.1µM* | 8
COCCNC(=S)Nc1ccc(N2CCCCC2)cc1 | -16% | -3 | -19% | ? | -11
COc1ccc(C(=O)NCc2nnc(SCC(=O)Nc3nc4ccccc4s3)o2)cc1 | 7% | -3 | 11µM* | 11µM* | -1
O=C(NCc1ccccc1)c1ccc(S(=O)(=O)N2CCCc3ccccc32)cc1 | 3% | 2 | -6% | ? | -8
COc1ccccc1Nc1nc(N)nc(CN2CCC(Cc3ccccc3)CC2)n1 | 3% | -6 | ? | 8.9µM* | -22
N#CCCN(Cc1cccnc1)C(=S)NC(=O)c1ccc(S(=O)(=O)N2CCCC2)cc1 | -1% | 2 | ? | 2.5µM* | 1
Cc1cccc(NC(=O)c2ccc(S(=O)(=O)N3CCCCC3C)cc2)n1 (stereo not drawn) | nt | -1 | nt | nt | 0
COc1ccc(C2=NN(C(N)=S)C(c3ccco3)C2)cc1 (stereo not drawn) | 18% | -10 | ? | 10µM* | -4
CC(=NNC(=S)N1CC2CCC(CC2)C1)c1cnccn1 | nt | -92* | nt | nt | -94*
COc1ccnc(CSC(N)=Nc2ccc(F)cc2)c1 | 5% | ? | ? | 10µM* | ?
O=C(NC(NC(=S)Nc1ccccc1)C(Cl)(Cl)Cl)c1cccc(Cl)c1 (stereo not drawn) | -1% | -5 | ? | 11µM* | 5
COC(=O)/C(=C(O)\C=C\c1ccccc1[N+](=O)[O-])c1nc2ccccc2[nH]1 | nt | -26 | ? | 7.9µM* | -29
Cn1c(Cc2ccccc2)n[nH]c1=S | -5% | 4 | -28% | ? | -5
CC(=O)/C(N=Nc1ccc(C(=O)O)cc1[N+](=O)[O-])=C(\C)O | -20% | -6 | -2% | 0% | nt
Nc1ccccc1Sc1nc2ccccc2[nH]1 | 2% | -19 | 13µM* | 3.5µM* | 3
Cc1ccc(OCC(=O)Nc2ccccc2[N+](=O)[O-])c(Br)c1 | 9% | -29 | 29% | 30% | -19

Bioassay records (PubChem BioAssay)
